Drawing on the supplement of paper PMC12339681, this text covers synaptosome phagocytic index for 36 compounds.

Where a name gives a salt, the structure may show the parent alone.

The assay concerns PBMC-derived induced microglia-like cells (piMGLC). Briefly: synaptosome phagocytic index relative to DMSO control (fraction of DMSO); higher = more phagocytosis. The conditions noted are these: concentration: 10 uM (2 uM for compounds listed in Table S2); pretreatment time: 24 h; assay time: 3 h.
Take `COc1ccc(C2CNC(=O)C2)cc1OC1CCCC1` (stereo unspecified) [Rolipram]: the synaptosome phagocytic index worked out at 0.814.

With `CCNc1nc(Nc2cc(F)c(C(=O)N3CCOCC3)cc2OC)ncc1C(F)(F)F` [GNE-7915_(tosylate)], the synaptosome phagocytic index turned out to be 0.359. Then `C[C@H]1OC[C@]2(c3cc(NC(=O)c4cnc(C(F)F)cn4)ccc3F)N=C(N)SC[C@H]12` [Elenbecestat], with 0.918; and `COc1cc(C(C)=O)ccc1OCCCN1CCC(c2noc3cc(F)ccc23)CC1` [Iloperidone], with 0.853. In the case of `CN1C(=O)[C@@H](NC(=O)c2n[nH]c(Cc3ccccc3)n2)COc2ccccc21` it was 1.15; in that of `NS(=O)(=O)Cc1noc2ccccc12` [Zonisamide], 0.742. In the case of `COc1ccc2c(c1)c(CC(=O)O)c(C)n2C(=O)c1ccc(Cl)cc1` [Indomethacin] it was 1.22; in that of `NC(=O)c1ccc(I)c([N+](=O)[O-])c1` [Iniparib], 0.96. As for `CC(=O)OCC(=O)[C@@]1(O)[C@H](C)C[C@H]2[C@@H]3CCC4=CC(=O)C=C[C@]4(C)[C@@]3(F)[C@@H](O)C[C@@]21C` [Dexamethasone_acetate], the synaptosome phagocytic index came to 0.776. Take `COC(=O)/C=C/C(=O)OC` [Dimethyl_fumarate]: the synaptosome phagocytic index came out at 0.706. In the case of `Nc1cc(C(F)F)c(-c2nc(N3C4CCC3COC4)nc(N3C4CCC3COC4)n2)cn1` it was 0.347; in that of `O=C(c1ccc(Cl)cc1)N(Cc1ccccc1)C1CCCCC1`, 0.616; in that of `Cn1cnc2c(F)c(Nc3ccc(Br)cc3Cl)c(C(=O)NOCCO)cc21` [Selumetinib], 0.811. In the case of `NCCCS(=O)(=O)O` [Tramiprosate] it was 1.14; in that of `Cc1cc(NS(=O)(=O)c2ccc(N)cc2)no1` [Sulfamethoxazole], 1.17.

`OC(CN1CCN(c2cccc(Cl)c2)CC1)C(c1ccccc1)c1ccccc1` (stereo unspecified): the synaptosome phagocytic index is 1.01.

`Nc1cccc2c1CN(C1CCC(=O)NC1=O)C2=O` (stereo unspecified) [Lenalidomide]: the synaptosome phagocytic index came to 1.11. Take `Cc1ccc(C(=O)NCCCCCC(=O)Nc2ccccc2N)cc1`: the synaptosome phagocytic index worked out at 0.694. Turning to `C[N+](C)(C)CCOP(=O)([O-])OC[C@H](O)CO` [sn-Glycero-3-phosphocholine], the synaptosome phagocytic index amounted to 0.483. Then `CN(C)CCCN1c2ccccc2CCc2ccccc21` [Imipramine_(hydrochloride)], with 0.863; and `CN(C)CCOc1ccc(-c2nc(-c3ccncc3)c(-c3ccc4c(c3)CC/C4=N\O)[nH]2)cc1`, with 0.684; and `COc1ccc2c3c1O[C@H]1C[C@@H](O)C=C[C@@]31CCN(C)C2` [Galanthamine], with 0.617.

Take `CCOCc1cc(OC)c(-c2ccc(C[C@H](NC(=O)c3c(F)cccc3F)C(=O)O)cc2)c(OC)c1` [Firategrast]: the synaptosome phagocytic index is 0.931. Then `COc1ncc(F)cc1CNc1ccc(Cc2c[nH]c3ncc(C)cc23)c(F)n1`, with 0.951.

As for `NC(=O)OCC(COC(N)=O)c1ccccc1` [Felbamate], the synaptosome phagocytic index is 0.618. Then `Nc1ncnc2c1ncn2[C@@H]1O[C@H](CO)[C@@H](O)[C@H]1O` [Adenosine], with 0.51; and `CC(C)NCC(O)COc1ccc(CC(N)=O)cc1` (stereo unspecified) [Atenolol], with 0.717.

For the compound `C[C@H](C(=O)O)c1cccc(C(=O)c2ccccc2)c1` [S-(+)-Ketoprofen], the synaptosome phagocytic index was 0.724.

Take `O=C1CCC(N2C(=O)c3ccccc3C2=O)C(=O)N1` (stereo unspecified) [Thalidomide]: the synaptosome phagocytic index is 0.811. On to `CC(C)[C@H](NC(=O)c1ccc2ccccc2n1)C(=O)N[C@@H](CC(=O)O)C(=O)COc1c(F)cccc1F`, for which the synaptosome phagocytic index stood at 1.14. Then `O=C(O)Cc1ccccc1Nc1c(Cl)cccc1Cl` [Diclofenac_(Sodium)], with 0.856; and `CC[C@H](COc1cccnc1C1CCN(C(=O)[C@@H](Cc2ccc(Cl)cc2Cl)NC(=O)N2CCCC2)CC1)N1CCCC1`, with 0.292; and `Cc1nc2n(c(=O)c1CCN1CCC(c3noc4cc(F)ccc34)CC1)CCCC2O` (stereo unspecified) [Paliperidone], with 0.852. In the case of `Clc1cccc(CN=C2Nc3ccccc3NC23CCNCC3)c1` [Liproxstatin-1] it was 1.31. In the case of `Oc1cc(-c2nc(-c3ccccc3)[nH]c2-c2ccncc2)ccc1Cl` it was 0.229; in that of `CCCCCCCCCC(=O)OCCN1CCN(CCCN2c3ccccc3Sc3ccc(C(F)(F)F)cc32)CC1` [Fluphenazine_decanoate], 1.03.
